The supplement of paper PMC8728848
Many of the other results were omitted from the sample, so the strongest signals are more common in it than they were.

Columns and labels:
Experiment in all cases: glycan array binding signal (z-score within array); higher = stronger binding
Conditions in all cases: glycan notation: IUPAC condensed, linker removed
Fuc(a1-2)Gal(b1-3)GalNAc = target: Fuc(a1-2)Gal(b1-3)GalNAc
How it was run: (§1)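 From the Consortium for Functional Glycomics database, 3228 arrays were curated, keeping only those whose protein sequence was available. Binding is given as a within-array Z-score averaged across arrays sharing a protein sequence and across linkers. Negative Z-scores can be read as non-binding.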

[1] = target: Fuc(a1-2)Gal(b1-3)GalNAc(b1-4)[Neu5Ac(a2-3)]Gal(b1-4)Glc
How it was run: as §1

[2] = target: Fuc(a1-2)Gal(b1-3)GlcNAc(b1-3)[Neu5Ac(a2-6)Gal(b1-4)GlcNAc(b1-6)]Gal(b1-4)Glc
How it was run: as §1

[3] = target: Fuc(a1-2)Gal(b1-4)GlcNAc(b1-3)Gal(b1-4)GlcNAc(b1-3)Gal(b1-4)GlcNAc
How it was run: as §1

[4] = target: Fuc(a1-2)Gal(b1-4)GlcNAc(b1-3)[Fuc(a1-2)Gal(b1-4)GlcNAc(b1-6)]GalNAc
How it was run: as §1

[5] = target: Fuc(a1-2)Gal(b1-4)[Fuc(a1-3)]GlcNAc(b1-3)GalNAc
How it was run: as §1

[6] = target: Fuc(a1-2)Gal6S(b1-4)GlcNAc
How it was run: as §1

Fuc(a1-2)[Gal(a1-3)]Gal = target: Fuc(a1-2)[Gal(a1-3)]Gal
How it was run: as §1

[7] = target: Fuc(a1-2)[Gal(a1-3)]Gal(b1-4)GlcNAc(b1-2)Man(a1-3)[Fuc(a1-2)[Gal(a1-3)]Gal(b1-4)GlcNAc(b1-2)Man(a1-6)]Man(b1-4)GlcNAc(b1-4)[Fuc(a1-6)]GlcNAc
How it was run: as §1

[8] = target: Fuc(a1-2)[Gal(a1-3)]Gal(b1-4)GlcNAc(b1-3)[Fuc(a1-2)[Gal(a1-3)]Gal(b1-4)GlcNAc(b1-6)]GalNAc
How it was run: as §1

[9] = target: Fuc(a1-2)[GalNAc(a1-4)]Gal(b1-4)GlcNAc
How it was run: as §1

[10] = target: Fuc(a1-3)[Gal(b1-4)]GlcNAc(b1-3)GalNAc
How it was run: as §1

[11] = target: Gal(a1-3)Gal(b1-4)[Fuc(a1-3)]GlcNAc
How it was run: as §1

Gal(b1-3)Gal = target: Gal(b1-3)Gal
How it was run: as §1

Gal(b1-3)Gal(b1-4)GlcNAc = target: Gal(b1-3)Gal(b1-4)GlcNAc
How it was run: as §1

[12] = target: Gal(b1-3)GalNAc(a1-3)[Fuc(a1-2)]Gal(b1-4)Glc
How it was run: as §1

[13] = target: Gal(b1-3)GalNAc(a1-3)[Fuc(a1-2)]Gal(b1-4)GlcNAc
How it was run: as §1

Gal(b1-3)GalNAc(b1-3)Gal = target: Gal(b1-3)GalNAc(b1-3)Gal
How it was run: as §1

[14] = target: Gal(b1-3)GalNAc(b1-3)Gal(a1-4)Gal(b1-4)Glc
How it was run: as §1

[15] = target: Gal(b1-3)GalNAc(b1-4)Gal(b1-4)Glc
How it was run: as §1

[16] = target: Gal(b1-3)GalNAc(b1-4)[Neu5Ac(a2-3)]Gal(b1-4)Glc
How it was run: as §1

Gal(b1-3)GlcNAc = target: Gal(b1-3)GlcNAc
How it was run: as §1

[17] = target: Gal(b1-3)GlcNAc(b1-3)Gal(b1-3)GlcNAc
How it was run: as §1

[18] = target: Gal(b1-3)[GlcNAc(b1-6)]GalNAc
How it was run: as §1

[19] = target: Gal(b1-3)[Neu5Ac(a2-6)]GalNAc
How it was run: as §1

Gal(b1-4)Glc = target: Gal(b1-4)Glc
How it was run: as §1

[20] = target: Gal(b1-4)GlcNAc(b1-3)Gal(b1-3)GlcNAc
How it was run: as §1

[21] = target: Gal(b1-4)GlcNAc(b1-3)Gal(b1-4)GlcNAc(b1-3)Gal(b1-4)GlcNAc(b1-3)Gal(b1-4)GlcNAc(b1-3)Gal(b1-4)GlcNAc(b1-2)[Gal(b1-4)GlcNAc(b1-3)Gal(b1-4)GlcNAc(b1-3)Gal(b1-4)GlcNAc(b1-3)Gal(b1-4)GlcNAc(b1-3)Gal(b1-4)GlcNAc(b1-6)]Man(a1-6)[Gal(b1-4)GlcNAc(b1-3)Gal(b1-4)GlcNAc(b1-3)Gal(b1-4)GlcNAc(b1-3)Gal(b1-4)GlcNAc(b1-3)Gal(b1-4)GlcNAc(b1-2)Man(a1-3)]Man(b1-4)GlcNAc(b1-4)[Fuc(a1-6)]GlcNAc
How it was run: as §1

[22] = target: Gal(b1-4)GlcNAc(b1-3)[Gal(b1-4)GlcNAc(b1-6)]GalNAc
How it was run: as §1

[23] = target: Gal(b1-4)GlcNAc(b1-6)Gal(b1-4)GlcNAc
How it was run: as §1

[24] = target: Gal(b1-4)GlcNAc(b1-6)[Gal(b1-3)]GlcNAc
How it was run: as §1

Gal6P(b1-4)GlcNAc = target: Gal6P(b1-4)GlcNAc
How it was run: as §1

GalNAc(b1-3)Gal = target: GalNAc(b1-3)Gal
How it was run: as §1

[25] = target: GalNAc(b1-3)Gal(a1-4)Gal(b1-4)GlcNAc
How it was run: as §1

GalNAc(b1-4)Gal(b1-4)Glc = target: GalNAc(b1-4)Gal(b1-4)Glc
How it was run: as §1

[26] = target: GlcNAc(a1-4)Gal(b1-4)GlcNAc(b1-3)Gal(b1-4)Glc
How it was run: as §1

[27] = target: GlcNAc(a1-4)Gal(b1-4)GlcNAc(b1-3)Gal(b1-4)GlcNAc(b1-3)Gal(b1-4)GlcNAc
How it was run: as §1

[28] = target: GlcNAc(b1-2)Gal(b1-3)GalNAc
How it was run: as §1

[29] = target: GlcNAc(b1-2)Man(a1-3)[GlcNAc(b1-2)Man(a1-6)]Man(b1-4)GlcNAc(b1-4)[Fuc(a1-6)]GlcNAc
How it was run: as §1

GlcNAc(b1-3)Fuc = target: GlcNAc(b1-3)Fuc
How it was run: as §1

[30] = target: GlcNAc(b1-3)Gal(b1-4)GlcNAc(b1-3)[GlcNAc(b1-3)Gal(b1-4)GlcNAc(b1-3)]GalNAc
How it was run: as §1

GlcNAc(b1-3)Man = target: GlcNAc(b1-3)Man
How it was run: as §1

GlcNAc(b1-4)GlcNAc = target: GlcNAc(b1-4)GlcNAc
How it was run: as §1

[31] = target: Neu5Ac(a2-3)Gal(b1-3)GalNAc(b1-4)[Neu5Ac(a2-8)Neu5Ac(a2-3)]Gal(b1-4)Glc
How it was run: as §1

[32] = target: Neu5Ac(a2-3)Gal(b1-3)GlcNAc(b1-3)Gal(b1-3)GlcNAc
How it was run: as §1

[33] = target: Neu5Ac(a2-3)Gal(b1-3)GlcNAc(b1-3)GalNAc
How it was run: as §1

[34] = target: Neu5Ac(a2-3)Gal(b1-3)[Fuc(a1-4)]GlcNAc(b1-3)Gal(b1-3)[Fuc(a1-4)]GlcNAc
How it was run: as §1

[35] = target: Neu5Ac(a2-3)Gal(b1-3)]Neu5Ac(a2-3)Gal(b1-4)]GlcNAc
How it was run: as §1

Neu5Ac(a2-3)Gal(b1-4)Glc = target: Neu5Ac(a2-3)Gal(b1-4)Glc
How it was run: as §1

[36] = target: Neu5Ac(a2-3)Gal(b1-4)[Fuc(a1-3)]GlcNAc(b1-3)Gal(b1-4)GlcNAc
How it was run: as §1

Neu5Ac(a2-6)Gal = target: Neu5Ac(a2-6)Gal
How it was run: as §1

[37] = target: Neu5Ac(a2-6)Gal(b1-4)GlcNAc(b1-2)[Neu5Ac(a2-6)Gal(b1-4)GlcNAc(b1-4)]Man(a1-3)[GlcNAc(b1-4)][Neu5Ac(a2-6)Gal(b1-4)GlcNAc(b1-2)[Neu5Ac(a2-6)Gal(b1-4)GlcNAc(b1-6)]Man(a1-6)]Man(b1-4)GlcNAc(b1-4)GlcNAc
How it was run: as §1

[38] = target: Neu5Ac(a2-6)Gal(b1-4)GlcNAc(b1-3)Gal(b1-4)GlcNAc
How it was run: as §1

[39] = target: Neu5Ac(a2-6)Gal(b1-4)GlcNAc(b1-6)[Gal(b1-3)]GalNAc
How it was run: as §1

[40] = target: Neu5Ac(a2-6)Gal(b1-4)GlcNAc6S
How it was run: as §1

[41] = target: Neu5Ac(a2-8)Neu5Ac(a2-8)Neu5Ac(a2-3)[Gal(b1-3)GalNAc(b1-4)]Gal(b1-4)Glc
How it was run: as §1

[42] = target: Neu5Ac(a2-8)Neu5Gc(a2-3)Gal(b1-4)GlcNAc
How it was run: as §1

B1: Epa7 (Candida glabrata), Q6DTM6_CANGB (protein)
chain: MGSSHHHHHHSSGLVPRGSHMKDDYSSFLSNNNLGWTDPTEFPLGCSPNVTTPKNGLSMELYSYDLRKNGSYPCWDAAYLDPNYPRTGYKSHRLLAKVDGVTGNINFYYHATKGCTPEIDHLPASYNYPKPLTMTNFTMLLYGYFKPKVTGYHTFTISADDLLFVNFGAGNAFDCCKRESSADDFGNYQAYAVWGSQTAKDDLTVHLDAGLYYPIRIFFNNREYDAELSLTLKTESDSNPVIDFSDYFYSFDDTKDGCPGLVSYDTS
For B1, the “glycan array binding signal (z-score)” value (Fuc(a1-2)Gal(b1-3)GalNAc) was -0.169, the “glycan array binding signal (z-score)” value [1] was -0.072 and the “glycan array binding signal (z-score)” value [2] was -0.206. The “glycan array binding signal (z-score)” value [3] was -0.253, the “glycan array binding signal (z-score)” value [4] was -0.209 and the “glycan array binding signal (z-score)” value [5] was -0.027. For the same binder, the “glycan array binding signal (z-score)” value [6] was -0.285, the “glycan array binding signal (z-score)” value (Fuc(a1-2)[Gal(a1-3)]Gal) was -0.213 and the “glycan array binding signal (z-score)” value [7] was -0.241. For the same binder, the “glycan array binding signal (z-score)” value [8] was -0.208, the “glycan array binding signal (z-score)” value [9] was -0.256 and the “glycan array binding signal (z-score)” value [10] was -0.19. The “glycan array binding signal (z-score)” value [11] was -0.201, the “glycan array binding signal (z-score)” value (Gal(b1-3)Gal) was 2.85 and the “glycan array binding signal (z-score)” value (Gal(b1-3)Gal(b1-4)GlcNAc) was 5.79. For the same binder, the “glycan array binding signal (z-score)” value [12] was 5.79, the “glycan array binding signal (z-score)” value [13] was 5.59 and the “glycan array binding signal (z-score)” value (Gal(b1-3)GalNAc(b1-3)Gal) was 11. The “glycan array binding signal (z-score)” value [14] was 4.75, the “glycan array binding signal (z-score)” value [15] was 7.99 and the “glycan array binding signal (z-score)” value [16] was 4.82. The “glycan array binding signal (z-score)” value (Gal(b1-3)GlcNAc) was -0.104, the “glycan array binding signal (z-score)” value [17] was -0.207 and the “glycan array binding signal (z-score)” value [18] was 1.21. The “glycan array binding signal (z-score)” value [19] was 4.18, the “glycan array binding signal (z-score)” value (Gal(b1-4)Glc) was -0.199 and the “glycan array binding signal (z-score)” value [20] was -0.246. The “glycan array binding signal (z-score)” value [21] was 0.068, the “glycan array binding signal (z-score)” value [22] was 5.02 and the “glycan array binding signal (z-score)” value [23] was 0.23. The “glycan array binding signal (z-score)” value [24] was 5.53, the “glycan array binding signal (z-score)” value (Gal6P(b1-4)GlcNAc) was -0.241 and the “glycan array binding signal (z-score)” value (GalNAc(b1-3)Gal) was -0.245. The “glycan array binding signal (z-score)” value [25] was -0.251, the “glycan array binding signal (z-score)” value (GalNAc(b1-4)Gal(b1-4)Glc) was -0.213 and the “glycan array binding signal (z-score)” value [26] was -0.234. For the same binder, the “glycan array binding signal (z-score)” value [27] was -0.237, the “glycan array binding signal (z-score)” value [28] was -0.197 and the “glycan array binding signal (z-score)” value [29] was -0.232. The “glycan array binding signal (z-score)” value (GlcNAc(b1-3)Fuc) was -0.233, the “glycan array binding signal (z-score)” value [30] was -0.225 and the “glycan array binding signal (z-score)” value (GlcNAc(b1-3)Man) was -0.232. The “glycan array binding signal (z-score)” value (GlcNAc(b1-4)GlcNAc) was -0.23, the “glycan array binding signal (z-score)” value [31] was -0.06 and the “glycan array binding signal (z-score)” value [32] was -0.256. For the same binder, the “glycan array binding signal (z-score)” value [33] was -0.21, the “glycan array binding signal (z-score)” value [34] was -0.196 and the “glycan array binding signal (z-score)” value [35] was -0.228. The “glycan array binding signal (z-score)” value (Neu5Ac(a2-3)Gal(b1-4)Glc) was -0.257, the “glycan array binding signal (z-score)” value [36] was -0.189 and the “glycan array binding signal (z-score)” value (Neu5Ac(a2-6)Gal) was -0.228. The “glycan array binding signal (z-score)” value [37] was -0.234, the “glycan array binding signal (z-score)” value [38] was -0.258 and the “glycan array binding signal (z-score)” value [39] was 1.19. For the same binder, the “glycan array binding signal (z-score)” value [40] was -0.257, the “glycan array binding signal (z-score)” value [41] was 0.014 and the “glycan array binding signal (z-score)” value [42] was -0.241.
